High-throughput results: PubChem, several laboratories
The entries come from a sample that favours hits as a whole.
ROMK primary: ROMK potassium channel modulators, primary screen, cell-based, thallium flux, MLSMR library | ATP-sensitive inward rectifier potassium channel 1 (Homo sapiens), P48048 | hit rate 2% among 130,000 | AID 1918, 2009 | Tet-inducible ROMK, thallium flux fluorescence; actives lie on both sides | B-score at 10 µM;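 active = signal ratio slope over the read window, or its plate-corrected B-score, at least 3 SD from the plate mean, either direction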;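 also: B-score of the F/F0 ratio slope over 7 to 12 s after thallium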
Target sequence (P48048 whole entry, looked up): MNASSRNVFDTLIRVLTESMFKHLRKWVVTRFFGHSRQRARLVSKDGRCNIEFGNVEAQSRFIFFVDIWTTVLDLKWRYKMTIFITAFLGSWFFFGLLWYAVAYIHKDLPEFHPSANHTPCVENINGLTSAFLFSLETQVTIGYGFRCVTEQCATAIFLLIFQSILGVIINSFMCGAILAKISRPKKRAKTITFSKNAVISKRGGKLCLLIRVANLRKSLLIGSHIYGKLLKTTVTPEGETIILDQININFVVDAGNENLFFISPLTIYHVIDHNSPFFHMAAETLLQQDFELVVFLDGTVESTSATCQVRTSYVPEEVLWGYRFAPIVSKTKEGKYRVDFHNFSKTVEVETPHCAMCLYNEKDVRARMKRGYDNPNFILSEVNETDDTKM
TbHK1 inh: Trypanosoma brucei hexokinase 1 inhibitors, primary screen, biochemical, G6PDH-coupled NADH absorbance, MLSCN library; recombinant TbHK1, G6PDH-coupled NADH A340; hexokinase 1 [Trypanosoma brucei]; hit rate 0.11% among 220,000; inhibition, % at 10 µM;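 active = inhibition of 50% or more in the single-dose primary screen; inactive = inhibition below 50%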
INS promoter inh: inhibitors of insulin promoter-driven GFP, primary screen, imaging, TRM-6 cells (human fetal islet line), eGFP reporter, cell count; inhibition, % at 2 µM; reporter expression induced with tamoxifen; hit rate 0.9% among 130,000; AID 1273, 2008;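 active = inhibition above the mean plus 3 SD, with well images judged a real hit on visual review, cut at about 60% in these data, passing the limit was not always enough; inconclusive = inhibition over the cutoff but images rejected on review; inactive = inhibition not above the cutoff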
Ins promoter up: insulin promoter activators in MIN6 cells, imaging, high-content screening, mouse beta cells | MIN6 insulin promoter-GFP reporter; stronger effect = higher value | z-score at 5 µM | hit rate 0.3% among 190,000;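 active = z-score above 3 at 5 µM with at least 500 cells counted in the well; inconclusive = wells under 500 cells, flagged as cytotoxic or low count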
HSV replic up: enhancers of HSV replication in host cells, fold increase, host cell viability; HSV replication augmentation in cells; maximum fold increase; hit rate 0.005% among 220,000; in the data active = maximum fold increase above about 1.5; inconclusive = no clear call, values can overlap the other calls; tested in PC3 cells
ROMK hit retest: ROMK channel modulator hit retest, confirmation, cell-based, thallium flux, duplicate, resupplied hits; shares compounds with ROMK primary; fluorescence ratio; stronger effect = lower value; normalized thallium flux (F/F0 slope) at 10 µM; hit rate 54% among 3,000;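 active = Flux at 10 µM at least 3 SD below or above vehicle control mean in one or both replicates; inconclusive = no clear call, values can overlap the other calls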
Each line names hits and unclear results; the compound was inactive in the other large screens (follow-up assays come after a bar, where shown).

CC(Nc1nc(N2CCCCC2)nc2ccccc12)c1ccccc1 (stereo not given)	none (no result: ROMK primary)
CC(C)=CC(=O)OCc1cc([N+](=O)[O-])cc2c1OCOC2	none (no result: INS promoter inh)
COC(=O)[C@@]1(Cc2ccc(OC)cc2)[C@H]2c3cc(C(=O)N(C)C)n(CCc4ccc(OC)c(Br)c4)c3C[C@H]2CN1C(=O)c1ccccc1	ROMK primary -3.8 (no result: HSV replic up) | ROMK hit retest 0.065
Nc1cc(Cl)ccc1N1CCCCCC1	none (no result: Ins promoter up)
COc1cccc(/C(O)=C/c2nc3ccc(C(=O)NCCc4cccc(C)c4)cc3[nH]c2=O)c1	none (no result: ROMK primary, INS promoter inh) | ROMK hit retest 0.0624
O=S(=O)(Nc1ccc2c(c1)nc1n2CCN(Cc2ccccc2)C1)c1ccccc1	none (no result: Ins promoter up)
Cc1ccc(-n2cc(CN3CCC(CO)(Cc4ccccc4)CC3)cn2)cc1	ROMK primary -5.2 (no result: INS promoter inh) | ROMK hit retest 0.059
COc1ccc(NC(=O)c2c3c(nc4ccccc24)CCC3)cc1S(=O)(=O)N1CCOCC1	none
Cc1cccc(NS(=O)(=O)c2ccc3[nH]c(=O)cc(C(=O)OC(C)C(=O)Nc4ccc([N+](=O)[O-])cc4)c3c2)c1 (stereo not given)	ROMK primary -3.1 (no result: INS promoter inh) | ROMK hit retest inconclusive
CC(C)(C)C(=O)NNC(=O)c1cc(C(C)(C)C)nn1Cc1ccccc1	none (no result: INS promoter inh, Ins promoter up)
COc1cc(/C=C2/C(=O)NN(c3cccc(F)c3)C2=O)ccc1OC(=O)c1ccco1	none
O=C(Nc1ccc(O)cc1)c1cccc(Oc2ccc([N+](=O)[O-])cc2)c1	none
CN(c1ccccc1)S(=O)(=O)c1ccc(C(=O)Nc2nnc(C3CC3)o2)cc1	none
COc1ccc(CNCCC(c2ccccc2)c2ccc3c(c2)OCO3)cc1 (stereo not given)	none (no result: ROMK primary, Ins promoter up, HSV replic up) | ROMK hit retest 0.053
COc1ccc(CCNC(=O)CN2CCC(C(N)=O)CC2)cc1	none (no result: ROMK primary) | ROMK hit retest inactive
CC(=O)c1cccc(NC(=O)CN2C(=O)C3C4C=CC(C4)C3C2=O)c1 (stereo not given)	none
COc1cc(CNCCc2ccc(S(N)(=O)=O)cc2)ccc1OCc1ccc(Cl)cc1	ROMK primary -2.57 (no result: INS promoter inh) | ROMK hit retest 0.0582
CCn1c(C(=O)N2CCC(C(=O)NCCCSC3CCCCC3)CC2)cc2sccc21	none (no result: ROMK primary, INS promoter inh) | ROMK hit retest inconclusive
Cc1c(O)ccc(-c2n[nH]c(C(=O)O)c2-c2nc3ccccc3s2)c1O	none (no result: ROMK primary, INS promoter inh)
CCCCCCCCNC(=O)/C(C#N)=C/c1ccc(SC)cc1	none
CCOCCCNC(=O)/C(C#N)=C/c1ccccc1F	ROMK primary -3.9 (no result: INS promoter inh) | ROMK hit retest 0.052
CC(C)Cc1nc(C(N)=O)c2[nH]c(=O)n(-c3ccc(F)cc3)c2n1	none (no result: ROMK primary, INS promoter inh, HSV replic up)
OCC1(CCOc2ccccc2)CCN(C2Cc3ccccc3C2)CC1	ROMK primary -3.02 (no result: INS promoter inh) | ROMK hit retest 0.0576
O=C(N/N=C/c1cn(-c2ccccc2)nc1-c1cc2ccccc2o1)c1cccnc1	none (no result: ROMK primary) | ROMK hit retest inactive
CN=C1S/C(=C\c2cn(CC(=O)OC)c3ccccc23)C(=O)N1C	ROMK primary 0.78 | ROMK hit retest inactive
CN(C)c1ccc(/C=c2\sc3n(c2=O)CCCN=3)cc1	ROMK primary -4.4 (no result: INS promoter inh) | ROMK hit retest 0.054
CCC(C)(C)NC(=O)C(c1cccnc1)N(C(=O)c1csnn1)c1ccc(C)cc1 (stereo not given)	none
CC(C)Cc1nnc(NC(=O)CSc2nc(-c3ccccc3)cc(=O)[nH]2)s1	none (no result: INS promoter inh, Ins promoter up)
COc1cccc(NC(=O)c2cccc(C)c2[N+](=O)[O-])c1	ROMK primary 4.3 (no result: INS promoter inh) | ROMK hit retest inactive
COc1cccc(C(c2nnnn2C(C)(C)C)N2CCN(C3CCCCC3)CC2)c1OC (stereo not given)	ROMK primary -2.4 | ROMK hit retest inconclusive
CCCN1CCC(N2CCCC(C(=O)O)C2)CC1 (stereo not given)	none
CCc1cc2c(nc1CC)CCN(CC/C(C)=N/OC[C@H]1O[C@H](c3ccccc3)C=C[C@@H]1Oc1ccc(OC)cc1)C2	ROMK primary -4.73 (no result: HSV replic up) | ROMK hit retest 0.0538
CC(C)(C)C1C/C(=C/c2ccccn2)C(=O)/C(=C/c2ccccn2)C1 (stereo not given)	Ins promoter up inconclusive
CC(O)C(NC=C1C(=O)OC(C)(C)OC1=O)C(=O)O (stereo not given)	none (no result: INS promoter inh)
O=C(N[C@@H](Cc1ccccc1)C(=O)NC1CCCCC1)c1ccco1	ROMK primary 1.9 (no result: HSV replic up) | ROMK hit retest inactive
O=C(Oc1ccc(Nc2ncnc3ccccc23)cc1)c1cccnc1	ROMK primary -2.9 (no result: INS promoter inh) | ROMK hit retest 0.065
C[N+](C)(C)C(Cc1c[nH]c2ccccc12)C(=O)[O-] (stereo not given)	none (no result: ROMK primary, INS promoter inh)
C=CCOC(=O)C1=C(C)NC(=O)NC1c1cn(-c2ccccc2)nc1-c1cccs1 (stereo not given)	ROMK primary -3 | ROMK hit retest 0.061
Fc1cccc(-c2cc3nc4c(c(N5CCOCC5)n3n2)CCCC4)c1	none (no result: ROMK primary)
Cc1cc(C)nc(/N=C(\NC(=O)C(C)(C)C)Nc2ccc(F)cc2)n1	none (no result: ROMK primary, INS promoter inh)
C#Cc1ccc2c(c1)COc1c3ccccc3nn1-2	none (no result: ROMK primary, TbHK1 inh, INS promoter inh, Ins promoter up)
O=C(CN1CCN(S(=O)(=O)c2ccc3ccccc3c2)CC1)Nc1ccc2c(c1)CCC2	none (no result: ROMK primary)
COc1cc2c(cc1OC)CN(CC(=O)Nc1ccc3c(c1)OC(F)(F)O3)CC2	ROMK primary 2.48 (no result: HSV replic up) | ROMK hit retest inactive
COc1ccccc1CCNCc1ccc(OC)c(OCc2ccccc2)c1	none (no result: ROMK primary) | ROMK hit retest 0.0646
COc1cc2c(cc1OC)CN(CC(=O)Nc1ccc(S(=O)(=O)N(C)C)cc1)CC2	none (no result: INS promoter inh)
CC(=O)N1C(C(=O)O)CSC1c1ccc(C)cc1 (stereo not given)	none (no result: ROMK primary, INS promoter inh) | ROMK hit retest inactive
CCOc1ccc(S(=O)(=O)N(C)CCO)cc1-c1nc2c(C(C)(C)C)nn(C)c2c(=O)[nH]1	ROMK primary -4.31 (no result: HSV replic up) | ROMK hit retest 0.0475
COc1cccc(C(C(=O)NC2CCCC2)N(CC2CCCO2)C(=O)Cc2cccs2)c1 (stereo not given)	none (no result: INS promoter inh)
CCc1ccc(S(=O)(=O)NCCc2csc(-c3ccccc3)n2)s1	ROMK primary -3.4 | ROMK hit retest inactive
N#C/C(=C\c1ccc(Cl)cc1)c1n[nH]c(Cn2cncn2)n1	ROMK primary -4.1 | ROMK hit retest 0.047
Cc1cc(=O)oc2cc(OC(=O)CCCCCN3C(=O)c4ccccc4C3=O)ccc12	none (no result: ROMK primary, INS promoter inh)
C=CCn1c(C)cc(C(=O)COC(=O)c2ccc3c(c2)NC(=O)CS3)c1C	none
COc1cc(/C=C2/C(=O)NN(c3ccc(Cl)cc3)C2=O)ccc1OC(=O)c1ccco1	ROMK primary -3.3 | ROMK hit retest inactive
O=C(c1ccco1)N1CCN(c2ncnc3c2nnn3Cc2ccccc2Cl)CC1	ROMK primary -5.06 | ROMK hit retest inactive
